Inconclusive results are not listed. Activity calls are given as the source filed them. Rule for the calls: active = hit-call score of the fitted dose curve at least 0.9, where 1 is the maximum; inconclusive = response in the unintended direction; inactive = score below 0.9. *1 amine or outer side, *2 acyl side, *3 side chain or, on linkers, in order; H or OH if unused. Where a SMILES comes first, the peptide text is derived from it. Bridges are numbered along the chain shown (N, C = ends). [ ]: non-standard residue; d: D form. The star is where a group is joined. X3 = NC1=N[C@@H]([C@H](N[*:1])C(=O)[*:2])C[C@H](O)N1; ΔAla(Z-3-ureido) = NC(=O)N/C=C(\N)C(=O)O; β3hOrn = NCCC[C@H](N)CC(=O)*; Dap = NC[C@H](N)C(=O)O

The nature of the test: TOX21_p53_BLA_p2_viability: Viability Assessment in the Tox21 HCT-116 p53 Agonism Beta-lactamase Assay, Phase 2 (AID 2283591).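 Note: compound exposure lasted 16 h at 37 °C; actives lower the ATP signal meaning cytotoxicity.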 The procedure, abridged: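 Cytotoxicity readout: CellTiter-Glo ATP luminescence, 30 min at room temperature, after the beta-lactamase read. Cells were HCT116 exposed 16 h at 37C to compounds pin-transferred at 217-fold dilution from DMSO stocks.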
Regarding `CC(=O)OCC(=O)[C@@]1(O)CC[C@H]2[C@@H]3CCC4=CC(=O)C=C[C@]4(C)[C@@]3(F)[C@@H](O)C[C@@]21C`, the call was inactive.

Turning to `CN(C)CCC(c1ccccc1)c1ccccn1` (centres undefined), the molecule was called inactive. In the case of `C=C(C)C(=O)OCC[N+](C)(C)C`, the call was inactive. With `CN1c2cc(O)c(N=NC(N)=O)cc2CC1S(=O)(=O)O` (centres undefined), the molecule was called inactive. The same measure for `CCNc1cc(O)ccc1C`: “inactive”; for `C=CCOc1cc(Cl)ccc1C(=O)NCCN(CC)CC`: “inactive”. The same measure for `CCOC(=N)CC(=O)OCC`: “inactive”. The same measure for `CCC(C)(C)C`: “inactive”.

In the case of `O=c1[nH]cnc2nc[nH]c12`, the call was inactive. On to `CCCc1ncc(C[n+]2ccccc2C)c(N)n1`, for which the call was inactive.

With `Cc1cc(C(=O)NCCc2ccc(S(=O)(=O)NC(=O)NN3CCCCCC3)cc2)no1`, the molecule was classed as inactive.

Consider `CCn1c2ccccc2c2cc([N+](=O)[O-])ccc21`, for which the molecule was called inactive. With `OC[C@@H](O)C(O)[C@@H](O)CO` (some centres undefined), the outcome was inactive. The same measure for `NS(=O)(=O)c1cc2c(cc1Cl)NC(CC1CCCC1)NS2(=O)=O` (centres undefined): “inactive”; for `CCCCCCN`: “inactive”. The same measure for `CC(=O)[C@H]1CC[C@H]2[C@@H]3C[C@H](C)C4=CC(=O)CC[C@]4(C)[C@H]3[C@@H](O)C[C@]12C`: “inactive”; for `Cc1c(Cn2ccnc2)c2ccccc2n1CCC(=O)O`: “inactive”; for `N[C@H](C(=O)O)c1ccc(O)cc1`: “inactive”. On to `O=c1[nH]c(=O)c2ccccc2o1`, for which the outcome was inactive. The same measure for `COc1ccc(/C=C/C(=O)Nc2ccccc2C(=O)O)cc1OC`: “inactive”. For `O=[N+]([O-])c1ccc(/C=N\O)o1`, the result was inactive. With `C=CCCCCCCCCCCCCCCCC`, the molecule was called inactive. Consider `CC(=O)SC[C@@H](C)C(=O)N1CCC[C@H]1C(=O)N[C@@H](Cc1ccccc1)C(=O)O`, for which the outcome was inactive. For the molecule `N.N.O=C([O-])C1(C(=O)[O-])CCC1.[Pt+4]`, the outcome was inactive.

With `CCCCCCCCN`, the molecule was called inactive.

In the case of `C[C@@H]1C\C=C/C=C/C=C/C=C/[C@H](O[C@@H]2O[C@H](C)[C@@H](O)[C@H](N)[C@@H]2O)C[C@@H]2O[C@](O)(C[C@@H](O)C[C@@H]3O[C@@H]3/C=C\C(=O)O1)C[C@H](O)[C@H]2C(=O)O`, the outcome was inactive. `O=P(O)(O)C(O)(Cn1ccnc1)P(=O)(O)O`: the molecule was called inactive. The same measure for `CCOc1cc(OCC)c(C(=O)CCC(=O)O)cc1OCC`: “inactive”; for `CCNc1nc(NC(C)CC)nc(OC)n1` (centres undefined): “inactive”. The same measure for `CC1(C)S[C@@H]2[C@H](N=CN3CCCCCC3)C(=O)N2[C@H]1C(=O)O`: “inactive”. In the case of `CC(O)c1ccccc1` (centres undefined), the molecule was called inactive. The same measure for `NCCC[C@H](N)CC(=O)N[C@H]1CNC(=O)[C@H]([C@H]2C[C@H](O)NC(N)=N2)NC(=O)/C(=C/NC(N)=O)NC(=O)[C@H](CO)NC(=O)[C@H](CO)NC1=O` (β3hOrn-[Dap]SS[ΔAla(Z-3-ureido)][X3]; lactam 1-C): “inactive”; for `CCCCCCCCCC(=O)N(C)C`: “inactive”. As for `CC1(N)CCC(C(C)(C)N)CC1` (centres undefined), the result was inactive. For the molecule `NC(=S)NC(N)=S`, the molecule was called inactive. In the case of `C[C@@H]1CC[C@H]2C(C)(C)[C@H]3C[C@@]12CC[C@@]3(C)O`, the outcome was inactive.

Take `COc1ccc(N=[N+]([O-])c2ccc(OC)cc2)cc1`: the molecule was called inactive.

For the molecule `Nc1ccn(C[C@@H](CO)OCP(=O)(O)O)c(=O)n1`, the molecule was called inactive. The same measure for `CN(C)CCc1c[nH]c2ccc(C[C@H]3COC(=O)N3)cc12`: “inactive”.

The values above are taken from PubChem BioAssay (EPA / NIEHS).
